Experimental findings from the supplement of paper PMC12636033 are described below.

± gives the standard deviation of the averaged measurements. Whole data set: some 33,000 sequences, median “E-score (rank enrichment, -0.5 to 0.5)” near -0.0068, cut for the highest 2% near 0.24. What follows is part of a selection rich in the highest values, with near analogues and random picks from the rest.

This experiment relates to muMax20 (Max(13-93) K31hArg/K57hArg, M65Nle). Description: PBM 8-mer E-score (E-score (rank enrichment, -0.5 to 0.5)); higher = stronger preferential binding. Here is the method:
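Protein binding microarray (universal PBM chip covering all 10-mers in fixed probe flanks) with chemically synthesized human Max(13-93) bHLH-LZ analogs (not full-length Max) bearing noncanonical residues (hArg, Tha, Aib, Nle at 65) and aromatic Cys staples. Read-out per 8-mer (and its reverse complement): E-score (rank-based enrichment, -0.5 to 0.5) and Z-score of median probe intensity.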
For CATCCGGC, the “PBM 8-mer E-score” value was -0.291 ± 0.032.

CCCGGTCA: the “PBM 8-mer E-score” value was -0.139 ± 0.064.

As to CGCAACAC, the “PBM 8-mer E-score” value was determined as 0.0683 ± 0.035.

With AAGTAGAT, the “PBM 8-mer E-score” value was determined as 0.0944 ± 0.081.

In the case of TAAGATTA, the “PBM 8-mer E-score” value is 0.129 ± 0.04.

Take ATGTATCA: the “PBM 8-mer E-score” value was determined as 0.135 ± 0.08.

Consider GTGTCTAA, for which the “PBM 8-mer E-score” value was 0.0915 ± 0.069.

As to AATATATT, the “PBM 8-mer E-score” value amounted to 0.244 ± 0.0097.

With AGAGTAAG, the “PBM 8-mer E-score” value was 0.117 ± 0.059.

In the case of ATTTCATC, the “PBM 8-mer E-score” value was 0.17 ± 0.077.

Regarding ACCCCGCC, the “PBM 8-mer E-score” value turned out to be 0.27 ± 0.04.

For ATCTGGTA, the “PBM 8-mer E-score” value was -0.00159 ± 0.021.

As for TACGTGCA, the “PBM 8-mer E-score” value came to 0.155 ± 0.0056.

In the case of CAATCTTC, the “PBM 8-mer E-score” value was -0.0387 ± 0.0054.

Turning to AGCACGCG, the “PBM 8-mer E-score” value was determined as 0.238 ± 0.13.

Turning to GATAGCAC, the “PBM 8-mer E-score” value was 0.0754 ± 0.042.

Turning to GATTGTAA, the “PBM 8-mer E-score” value stood at 0.0589 ± 0.011.

As to ATCGTAAT, the “PBM 8-mer E-score” value is 0.255 ± 0.0089.

For the sequence AACTCCAG, the “PBM 8-mer E-score” value is -0.117 ± 0.049.

Take AAACTCGG: the “PBM 8-mer E-score” value is -0.00029 ± 0.062.

For the sequence CTTGTTTA, the “PBM 8-mer E-score” value turned out to be 0.0457 ± 0.0082.

With CCATAGCA, the “PBM 8-mer E-score” value was 0.0753 ± 0.09.

As for CAATCACA, the “PBM 8-mer E-score” value is 0.122 ± 0.095.

For GCAGGTGA, the “PBM 8-mer E-score” value was -0.0216 ± 0.0013.

As to GGTGAAGA, the “PBM 8-mer E-score” value was -0.0661 ± 0.032.

In the case of ATATTACA, the “PBM 8-mer E-score” value was 0.137 ± 0.011.

In the case of ACTTTCTG, the “PBM 8-mer E-score” value is -0.00396 ± 0.12.

In the case of GATAATAA, the “PBM 8-mer E-score” value was 0.164 ± 0.034.

In the case of CCGTGATA, the “PBM 8-mer E-score” value was -0.0912 ± 0.033.

In the case of CTCTATTC, the “PBM 8-mer E-score” value was determined as 0.00532 ± 0.064.

Consider CGTTACCA, for which the “PBM 8-mer E-score” value is 0.124 ± 0.012.

On to AAAACAAC, for which the “PBM 8-mer E-score” value worked out at 0.00369 ± 0.069.

As to GTCCGATA, the “PBM 8-mer E-score” value came to -0.0402 ± 0.11.

As to CTTAATAA, the “PBM 8-mer E-score” value is 0.0902 ± 0.011.

With AACTGTAG, the “PBM 8-mer E-score” value was -0.00575 ± 0.073.

Turning to AGCCTCAT, the “PBM 8-mer E-score” value was determined as 0.0933 ± 0.064.

For the sequence ACCTAGAT, the “PBM 8-mer E-score” value was -0.0454 ± 0.032.

As to GATAAAAC, the “PBM 8-mer E-score” value was 0.203 ± 0.078.

In the case of ACCACATC, the “PBM 8-mer E-score” value is -0.0454 ± 0.028.

Regarding ACTTTCTA, the “PBM 8-mer E-score” value amounted to 0.237 ± 0.046.

With ATGGCATG, the “PBM 8-mer E-score” value worked out at 0.0857 ± 0.18.

Take CCAAAACC: the “PBM 8-mer E-score” value stood at 0.122 ± 0.057.

Consider CTAATATC, for which the “PBM 8-mer E-score” value came to 0.214 ± 0.06.

With CTCGCCTC, the “PBM 8-mer E-score” value turned out to be -0.157 ± 0.053.

Consider ATACAGTC, for which the “PBM 8-mer E-score” value is 0.0784 ± 0.094.

Consider TAGTATGA, for which the “PBM 8-mer E-score” value worked out at 0.247 ± 0.067.

Take CGTTACAC: the “PBM 8-mer E-score” value stood at -0.0405 ± 0.053.

On to GCCCCTGA, for which the “PBM 8-mer E-score” value came out at -0.179 ± 0.034.

Turning to ACGTGTCT, the “PBM 8-mer E-score” value was found to be 0.326 ± 0.036.

For the sequence TGAGCGCA, the “PBM 8-mer E-score” value was -0.0144 ± 0.0021.

In the case of AATGAAAA, the “PBM 8-mer E-score” value was 0.13 ± 0.0019.

As to AATATAAG, the “PBM 8-mer E-score” value was 0.207 ± 0.045.

With CAAGCGCC, the “PBM 8-mer E-score” value is -0.192 ± 0.11.

Take AGAAATAA: the “PBM 8-mer E-score” value amounted to 0.259 ± 0.097.

With AATATTGG, the “PBM 8-mer E-score” value stood at 0.101 ± 0.094.

Consider CCTAATTA, for which the “PBM 8-mer E-score” value amounted to 0.0515 ± 0.15.

In the case of GACATGTA, the “PBM 8-mer E-score” value was 0.24 ± 0.067.

Turning to CACTCGAG, the “PBM 8-mer E-score” value came out at -0.165 ± 0.12.

As for GGGGCCCC, the “PBM 8-mer E-score” value is -0.138 ± 0.039.

As for AACTTCTT, the “PBM 8-mer E-score” value amounted to 0.155 ± 0.031.

Turning to AATGACCC, the “PBM 8-mer E-score” value came out at 0.074 ± 0.021.

On to GAAATCAA, for which the “PBM 8-mer E-score” value came to 0.0452 ± 0.11.

As for ATAGAATG, the “PBM 8-mer E-score” value was 0.138 ± 0.018.

CAAACGGC: the “PBM 8-mer E-score” value was found to be -0.242 ± 0.0069.

As for CGAATATC, the “PBM 8-mer E-score” value turned out to be -0.0375 ± 0.072.

With TACATACA, the “PBM 8-mer E-score” value stood at 0.26 ± 0.025.

For the sequence ATCACATG, the “PBM 8-mer E-score” value amounted to 0.296 ± 0.11.

On to ATAGCAAC, for which the “PBM 8-mer E-score” value is 0.0478 ± 0.052.

GTAAAGTA: the “PBM 8-mer E-score” value is 0.284 ± 0.074.

As for GTATTAAA, the “PBM 8-mer E-score” value was 0.178 ± 0.049.

Turning to AATCAACA, the “PBM 8-mer E-score” value was 0.256 ± 0.032.

For ATACTATA, the “PBM 8-mer E-score” value is 0.156 ± 0.08.

For the sequence ACCAGAAC, the “PBM 8-mer E-score” value is 0.0216 ± 0.026.

ATCATGTC: the “PBM 8-mer E-score” value is 0.225 ± 0.024.

Turning to ACGTGGAC, the “PBM 8-mer E-score” value is 0.27 ± 0.08.

As for AAATGGTA, the “PBM 8-mer E-score” value was 0.238 ± 0.096.

CCATAACA: the “PBM 8-mer E-score” value was 0.141 ± 0.035.

With GAATACAC, the “PBM 8-mer E-score” value was found to be 0.123 ± 0.014.

In the case of AGCGGCCC, the “PBM 8-mer E-score” value was found to be -0.191 ± 0.026.

Turning to GATACAAA, the “PBM 8-mer E-score” value was determined as 0.0222 ± 0.023.

On to CCTCATCA, for which the “PBM 8-mer E-score” value is -0.0311 ± 0.07.

In the case of AGTATTAA, the “PBM 8-mer E-score” value came to 0.268 ± 0.03.

On to ATGCATTC, for which the “PBM 8-mer E-score” value was found to be 0.215 ± 0.1.

With GATGCACA, the “PBM 8-mer E-score” value is -0.00748 ± 0.045.

Turning to CTGTGTTA, the “PBM 8-mer E-score” value is 0.0692 ± 0.087.

In the case of AACAATAC, the “PBM 8-mer E-score” value was 0.319 ± 0.063.
